Out of some 300,000 compounds screened, about 2,400 (0.8%) were called active.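 How the source made its calls: active means Every replicate reaches about 75%, or at least half do and their mean reaches it too (limit read from the data); inconclusive means At least half of replicates reach the limit but their mean does not; inactive means Under half of replicates reach the limit.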 Only a selection was taken, and actives are over-represented in it overall.

This assay in a line: INS-1E beta cell survival under cytokines – luminescence, primary screen (AID 435005).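 Further: 0% = cytokine-treated negative control wells and 100% = positive control rescue; higher means more ATP so stronger rescue from cytokine killing.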 The following applies: INS-1E cytokine-induced death, ATP luminescence, 48 h; active compounds read high; concentration not given here.
With `CCCCCCCCCCCCn1ccc(=N)cc1`, the protection from apoptosis is 117% (active).
For `C[C@]12CCC3C(CC[C@H]4C[C@@H](O)CC[C@]34C)C1C[C@@H](O)[C@H]2O` (stereo not given in full) the value was 0.154% (inactive); for `CCC(=O)c1ccc(OCC(=O)N2CCN(CC(=O)Nc3ccc(C)cc3)CC2)cc1`, 4.28% (inactive); for `COC(=O)C1=C(c2ccccc2OCc2ccccc2)C[C@@H]2CC[C@H]1N2C(=O)NCc1ccc(OC)cc1`, -9.52% (inactive).
As to `C[C@]12CCC3C(CC[C@H]4C[C@@H](O)CC[C@]34C)C1CC[C@@H]2O` (stereo not given in full), the protection from apoptosis is 1.25% (inactive).
As for `COC(=O)C1=C(c2ccc(F)cc2OCc2ccccc2)C[C@@H]2CC[C@H]1N2C(=O)NCc1ccc(OC)c(OC)c1`, the figure is -1.83% (inactive).
As for `Clc1cccc(Cl)c1Cl`, the protection from apoptosis is 5.51% (inactive).
As to `C[C@]12CC[C@H](O)CC1=C([N+](=O)[O-])CC1C2CC[C@@]2(C)C1CC[C@@H]2O` (stereo not given in full), the protection from apoptosis was -1.49% (inactive).
Regarding `CCOc1cccc(=NC2CCCCC2)c2c(C)[nH]c(C)c12`, the protection from apoptosis was 115% (active).
As for `O=C1C2(Cl)C3(Cl)C4(Cl)C(Cl)(Cl)C5(Cl)C3(Cl)C1(Cl)C5(Cl)C24Cl` (stereo not given), the protection from apoptosis is -14.2% (inactive).

For the origin of these results see PubChem BioAssay AID435005 (Broad Institute, 2010).
